Sampled rows, rich in hits. Any-hit rate of the full collection: about 9.7%.
Fluor 339 460: intrinsic fluorescence of library compounds, ex339/em460 – biochemical, MLSMR library, data from DPM-DC assay, artefact control, profiling panel | fluorescence fold increase at 10 µM | compound autofluorescence, ex339/em460 nm, NADH buffer; hits give high values; 1 = no-compound wells, NADH background | hit rate 5.5% among 65,000;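 active means at 10 µM, mean starting fluorescence two-fold or more over control wells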;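 further: signal is the first read of a kinetic run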
A340 absorber: compounds absorbing at 340 nm | compound absorbance at 340 nm, fold over control | 65,000 tested, under 10 active | fold change at 10 µM | AID 708;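 active means at 10 µM dose, initial 340 nm absorbance at least 2 fold that of control wells; inactive means change under 2 fold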;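 further: initial absorbance extrapolated from kinetic A340 decline of NADH oxidation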
BAP1 block: inhibitors of human BAP1 deubiquitinase. Q92560. recombinant BAP1, Ub-AMC hydrolysis fluorescence kinetic; hits give low values. calls only at 20 µM. hit rate 0.48% among 72,000. AID 436;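 active means activity remaining at or below 50% of control, provided the compound also passes the data quality filters; inactive means the rest, including low values that fail the filters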;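 further: 100% = DMSO wells rate and 0% = substrate alone blank rate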
Target sequence (Q92560 whole entry, looked up): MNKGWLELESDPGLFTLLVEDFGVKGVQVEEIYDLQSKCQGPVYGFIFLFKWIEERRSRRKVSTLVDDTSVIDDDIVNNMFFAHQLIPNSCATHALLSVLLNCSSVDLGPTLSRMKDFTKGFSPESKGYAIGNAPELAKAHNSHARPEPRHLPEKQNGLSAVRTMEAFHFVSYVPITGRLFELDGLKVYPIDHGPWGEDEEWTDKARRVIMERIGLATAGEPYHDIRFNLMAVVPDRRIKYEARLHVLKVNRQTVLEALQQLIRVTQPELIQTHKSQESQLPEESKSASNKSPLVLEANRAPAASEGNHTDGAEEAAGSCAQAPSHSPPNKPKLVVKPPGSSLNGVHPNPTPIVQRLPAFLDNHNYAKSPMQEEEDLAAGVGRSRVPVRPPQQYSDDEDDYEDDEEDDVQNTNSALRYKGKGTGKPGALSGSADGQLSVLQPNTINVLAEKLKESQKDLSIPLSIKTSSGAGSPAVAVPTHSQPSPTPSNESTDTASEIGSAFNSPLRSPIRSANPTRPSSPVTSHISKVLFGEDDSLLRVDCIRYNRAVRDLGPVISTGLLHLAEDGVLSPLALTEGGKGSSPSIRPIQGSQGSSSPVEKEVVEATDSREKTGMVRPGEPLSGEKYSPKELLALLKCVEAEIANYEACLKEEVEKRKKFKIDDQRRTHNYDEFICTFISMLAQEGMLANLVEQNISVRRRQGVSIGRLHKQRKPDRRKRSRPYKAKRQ
M1 antag: antagonists of rat M1 muscarinic receptor. P08482. CHO-M1 cells, Fluo-4 calcium, ACh EC80 antagonist mode; hits give low values. B-score at 10 µM. hit rate 3.4% among 64,000. AID 628;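 active means calcium fluorescence response, raw or row-and-column corrected B-score, differing from the plate sample mean either way at a set confidence level, mostly lower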
WNV NS2B-NS3 inh: inhibitors of West Nile virus NS2B-NS3 protease; z-score (concentration not given with the values); WNV NS2B-NS3 protease, fluorogenic substrate Ex360/Em465; hits give low values; hit rate 0.18% among 65,000; P06935; in the data active means z-score below about -3
M1 agonist: M1 muscarinic receptor agonism; CHO-M1 cells, Fluo-4 calcium fluorescence, agonist mode; hits give high values; B-score at 10 µM; hit rate 3% among 64,000;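 active means fluorescence rise, raw or as B-score row- and column-corrected plate score, outside the 99.7% band of its plate's samples, either direction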
M1 agonist conf: rat M1 muscarinic agonism, confirmation. shares compounds with M1 agonist. CHO-M1 cells, Fluo-4 calcium fluorescence, agonist mode; actives lie on both sides. fluorescence change (max-min) at 10 µM. hit rate 19% among 1,700;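 active means fluorescence change differs from the solvent-only DMSO control mean at a set confidence level in both duplicate runs; inconclusive means differs from solvent-only control mean in just one of two runs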;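 further: an EC20 dose of acetylcholine follows compound addition during the same imaging run; raw fluorescence intensity difference in instrument units with no normalization to controls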
M4 agonist ctr: counter-screen for M1 agonists: activity at rat M4 receptor. shares compounds with M1 agonist. CHO M4/Gqi5 cells, Fluo-4 calcium fluorescence, agonist mode; actives lie on both sides. fluorescence change (max-min) at 10 µM. hit rate 9% among 1,700;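 active means fluorescence change differing from the plate's solvent-only control wells at 99.7% confidence in both duplicates, whether higher or lower; inconclusive means differs from solvent controls in only one of two duplicates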
Active calls of the source: *; i = inactive; ? = inconclusive; / = not tested or not shown.

SMILES | Fluor 339 460 | A340 absorber | BAP1 block | M1 antag | WNV NS2B-NS3 inh | M1 agonist | M1 agonist conf | M4 agonist ctr
O=C(Nc1ccc(S(=O)(=O)N2CCOCC2)cc1)C1CCCCC1 | 1.1 | 1.1 | i | 0.38 | -0.21 | 0.31 | / | /
CCCn1c(NCc2cccc(OC)c2OC)nc2ccccc21 | 1.4 | 1.1 | i | 0.37 | 0.71 | 0.26 | / | /
C=CCSc1nnc(-c2ccncc2)n1-c1ccc(OCC)cc1 | 1.1 | 1 | i | 0.62 | -1.4 | 1.7* | -12 | -25
Cn1c2ccccc2c2c(C(=O)NCC3CCCO3)cn(C3CCCC3)c(=O)c21 (stereo not given) | 2.1* | 1.1 | / | 0.0061 | -0.99 | 8.8* | -9.8 | -63
CCOC(=O)c1c(-c2ccccc2)nnn1-c1nc(OCC)nc(N2CCCCC2)n1 | 1 | 0.98 | i | -1.9 | -0.71 | 6.6* | -29* | ?
COc1ccc(CNC(=O)Cc2nn(C)c(=O)c3ccccc23)cc1 | 1.1 | 1.1 | i | -0.48 | 0.73 | 11* | 8.4 | 3.6
CC1Cc2ccccc2N1C(=O)c1ccc2snnc2c1 (stereo not given) | 0.8 | 1 | i | 0.31 | 0.75 | 7.5* | -18 | ?
O=C(NCCCc1ccccc1)C1CCN(c2nnc(-n3cccc3)s2)CC1 | 1.1 | 1 | i | -0.3 | -1.2 | -1.3 | / | /
COCc1[nH]nc2c1C(c1ccccc1Cl)C(C#N)=C(N)O2 (stereo not given) | 1.1 | 1 | i | 0.045 | 0.71 | 1.5* | -8.9 | -18
CS(=O)(=O)c1ncn(-c2ccccc2)n1 | / | / | i | / | / | / | / | /
CCOCCOC(=O)C1=C(C)N(C)C(=O)NC1c1ccc(Cl)cc1 (stereo not given) | / | / | i | / | / | / | / | /
Cc1n[nH]c(C)c1S(=O)(=O)N(CC(=O)NC1CCCC1)c1ccc(C(C)C)cc1 | 1 | 1 | i | -0.22 | 0.9 | 3.9* | -19 | -48
CCOc1nc(NCCc2ccc(OC)c(OC)c2)nc(NC(C)(C)CO)n1 | 1.1 | 0.97 | i | -1.3 | -0.9 | 2.1* | ? | -66
CCn1c(SCC(=O)c2cc(C)n(CC3CCCO3)c2C)nc2ccccc21 (stereo not given) | 1 | 1 | i | 0.033 | -0.41 | 5.3* | ? | -44
COc1ccc(S(=O)(=O)Nc2cccc(C(=O)O)c2)cc1C(=O)O | / | / | i | / | / | / | / | /
CCc1ccc2oc(-c3cccc(NC(=O)c4ccccc4F)c3)nc2c1 | / | / | i | / | / | / | / | /
CCOc1ccccc1-n1nnnc1SCC(=O)NC(=O)NCc1ccco1 | 1.1 | 1 | i | -0.26 | -0.3 | 3.3* | -6.2 | -30
Cc1ccc2occ(C(c3nnnn3C3CCCC3)N3CCN(C(=O)c4ccco4)CC3)c(=O)c2c1 (stereo not given) | 1.2 | 1 | i | -2 | 1.2 | 2.7* | ? | ?
CC(C)Cn1c(CN2C(=O)c3ccccc3C2=O)nc2ccccc2c1=O | 1.1 | 1 | i | -0.21 | 0.09 | -0.35 | / | /
CCOC(=O)Cn1c(=O)oc2cc(S(=O)(=O)Nc3ccc(F)cc3)ccc21 | 1.1 | 1.1 | i | -1.1 | 1.2 | 3.8* | 37 | 2.6
Cc1ccc(Cl)cc1N1CCN(C(=O)C2CCN(S(=O)(=O)c3c(C)nn(C)c3C)CC2)CC1 | 1.1 | 1 | i | -2.6* | 0.19 | 8* | ? | -59
CCOc1ccc(S(=O)(=O)N2CCN(c3ccccc3OC)CC2)c2cccnc12 | 1.1 | 1 | i | -0.52 | -0.31 | 5.2* | -16 | -49
Cc1nn(-c2nc3ccccc3n2Cc2ccccc2)c2c1C(=O)CC(C)(C)C2 | 1.1 | 1 | i | 1.1 | -0.13 | 1 | / | /
CN1CC=C2C(C#N)=C(N)C(C#N)(C#N)[C@H](c3cccc(Cl)c3)C2C1 (stereo not given in full) | 1.4 | 1 | i | -0.18 | -0.75 | 54* | 173* | 112
O=C(Cc1ccccc1)Nc1nnc(-c2ccccc2I)s1 | / | / | i | / | / | / | / | /
SMILES | Fluor 339 460 | A340 absorber | BAP1 block | M1 antag | WNV NS2B-NS3 inh | M1 agonist | M1 agonist conf | M4 agonist ctr
CCOC(=O)c1cc2c(=O)n3ccccc3nc2n(C(C)C)c1=NC(=O)c1ccncc1 | 1.6 | 1.1 | / | 0.093 | 1.2 | 2.5* | ? | -41
CCOC(=O)N1CC=C2C(C#N)=C(N)C(C#N)(C#N)[C@H](c3ccccc3OCC)[C@H]2C1 | 1.3 | 1 | i | 1.6 | -0.45 | -0.013 | / | /
C=CCN(CC=C)S(=O)(=O)c1ccc2nc(NC(=O)C(C)C)sc2c1 | 1 | 1 | i | -2.4* | -1.1 | 8.5* | ? | -29
CCN1CCN(Cc2ccc(NC(=O)Nc3ccccc3)cc2)CC1 | 1 | 0.98 | i | -0.66 | -0.45 | 6.5* | -15 | -46
CCCc1[nH]nc2c1C(CCc1ccccc1)C(C#N)=C(N)O2 (stereo not given) | 1 | 1 | i | 0.095 | -0.25 | 2.7* | ? | -24
CCOC(=O)Cn1c(C)nc2ccccc21 | 0.97 | 1 | i | 0.33 | -0.84 | -0.11 | / | /
Cc1cccc(Cn2cnc3c(nnn3Cc3ccccc3F)c2=O)c1 | 1.1 | 0.99 | i | -2.7* | -0.31 | 11* | -34* | -72
Cc1ccc2[nH]c(=O)c(CN(CCc3ccccc3)C(=O)N3CCOCC3)cc2c1 | 1.6 | 1.1 | i | -0.34 | 1.6 | 14* | -7.9 | ?
NC(=O)CSc1nc2scc(-c3ccco3)c2c(=O)n1-c1ccccc1 | 1.1 | 1 | / | -1.4 | -0.93 | 4.3* | ? | -55
Cc1ccc(Cn2nnc3c(=O)n(CC(=O)OCc4ccccc4)cnc32)cc1 | 1.1 | 0.98 | i | 0.58 | 0.79 | 0.38 | / | /
CC(=O)c1cc(OC(=O)c2ccncc2)ccc1OC(=O)c1ccncc1 | 1.1 | 1 | i | 0.55 | -0.39 | 4.4* | -10 | -32
CCCCOc1ccccc1C(=O)NCC(=O)O | 1.1 | 1 | i | -1.2 | -1.1 | -0.42 | / | /
O=S1(=O)C=C(SCCN2CCCCC2)c2ccccc21 | 1.1 | 1 | i | 0.17 | -0.56 | -1.1 | / | /
CCCCN(C)Cc1c(O)ccc2c3c(c(=O)oc12)CCC3 | / | / | i | / | / | / | / | /
CC(O)C(=O)C12CC3CC(CC(C3)C1)C2 (stereo not given) | / | / | i | / | / | / | / | /
Cc1oc2nc(SCCCC(=O)NCCCO)nc(N)c2c1C | 1 | 0.99 | i | 0.73 | 0.01 | 4.6* | ? | ?
COc1cc([C@@H]2[C@H]3CN(C)CC=C3C(C#N)=C(N)C2(C#N)C#N)cc2c1OCO2 | 1.2 | 1 | i | 0.21 | -0.3 | 6.6* | 31 | 9.7
N#CC(C(=O)OC1CCCCC1)c1nc2ccccc2nc1N1CCOCC1 (stereo not given) | 1.1 | 1 | i | 4.8* | 1.3 | 72* | -13 | -26
CCN1CCN(c2nc(C)nc3c2sc(=S)n3C)CC1 | 0.97 | 1.1 | i | -0.2 | 0.55 | -2.6* | -11 | -24

Screening results deposited in PubChem BioAssay by several laboratories.
